Active and inactive are the calls of the source. The rule behind the calls is not given here.
What follows are molecules tested against Pantothenate synthetase (Mycobacterium tuberculosis (strain ATCC 25618 / H37Rv)) (UniProt P9WIL5) (assay: Coupled enzyme confirmation of inhibitors against recombinant Mtb PanC (AID 375;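 note: 0% = full reaction with vehicle and 100% = no enzyme background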)). Settings: coupled enzyme assay; at 10 µM, hits give high values.
Chain of Pantothenate synthetase (Mycobacterium tuberculosis (strain ATCC 25618 / H37Rv)) (P9WIL5 whole entry, looked up): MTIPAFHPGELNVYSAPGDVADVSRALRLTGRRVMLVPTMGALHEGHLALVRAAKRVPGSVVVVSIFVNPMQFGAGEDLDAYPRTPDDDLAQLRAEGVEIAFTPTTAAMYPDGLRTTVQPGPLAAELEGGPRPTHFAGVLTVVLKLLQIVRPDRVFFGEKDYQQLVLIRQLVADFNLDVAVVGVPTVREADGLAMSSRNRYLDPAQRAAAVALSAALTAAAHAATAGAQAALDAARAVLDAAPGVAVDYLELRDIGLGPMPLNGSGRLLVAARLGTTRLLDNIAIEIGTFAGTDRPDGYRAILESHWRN
In the case of `CC(=O)N1CN(C2CCCC2)Cc2c1sc1c2CCCC1`, the inhibition is reported as 0% (inactive). In the case of `CCCN(CCC)C(=O)c1c(C)[nH]c(C(=O)OCC)c1C`, the inhibition is reported as 0% (inactive). For `O=C1c2ccccc2C(Nc2ccc3c(c2)OCO3)N1Cc1ccc2c(c1)OCO2` (centres undefined), the inhibition was 0% (inactive). `O=C(COC(=O)CCC1CCCC1)Nc1ccc(Cl)cn1` was tested, and the inhibition was 2% (inactive). `COc1ccc(C(=O)CN2C3=NCCCN3c3ccccc32)cc1OC` was tested, and the inhibition was 0% (inactive). For `c1ccc2c(c1)sc1nnnn12`, the inhibition was 12% (inactive). For `O=C(Nc1ccc2c(c1)OCO2)N1CCN(c2ncccn2)CC1`, the inhibition was 0% (inactive). For `O=C(Nc1ccc2oc(Cc3ccc(Cl)cc3)nc2c1)c1cccnc1`, the inhibition was 0% (inactive). For `CC1=C(C(=O)Nc2ccccc2)C(c2cccs2)C(C#N)=C(SCC#N)N1` (centres undefined), the inhibition was 5% (inactive). In the case of `COc1cc(SC)ccc1C(=O)Nc1ccccc1C#N`, the inhibition is reported as 0% (inactive). `COc1cccc(NC(=O)CSc2nnc(Cc3cccn3C)n2-c2ccc(F)cc2)c1` was tested, and the inhibition was 4% (inactive). `COC(=O)C1C(=O)C2=C(CC1C)NC(=O)CC2c1ccccc1` (centres undefined) was tested, and the inhibition was 0% (inactive). `CSc1nnc2n(CCc3ccccc3)c(=O)c3c4c(sc3n12)CCCC4` was tested, and the inhibition was 2% (inactive). `COc1cccc(S(=O)(=O)Nc2ccc(C(=O)N3CCN(C(=O)c4ccco4)CC3)cc2)c1` was tested, and the inhibition was 0% (inactive). For `CCOc1ccc2[nH]cc(C(=O)N3CCN(CC)CC3)c(=O)c2c1`, the inhibition was 0% (inactive). For `CCC(=O)O[C@@H]1CC(=O)O[C@H](C)CC=CC=C[C@@H](O)[C@H](C)C[C@H](CC=O)[C@H](O[C@H]2O[C@H](C)[C@@H](O[C@H]3C[C@@](C)(O)[C@@H](OC(=O)CC)[C@H](C)O3)[C@H](N(C)C)[C@H]2O)[C@H]1OC`, the inhibition was 4% (inactive). For `Cc1cccc2cc(CN(Cc3nnnn3Cc3ccco3)C3CCCC3)c3nnnn3c12`, the inhibition was 3% (inactive). For `COC(=O)c1ccc(-c2sc3nc(N4CCOCC4)c4c(c3c2N)CCCC4)o1`, the inhibition was 0% (inactive). For `C(=N\n1cnnc1)/c1cccnc1`, the inhibition was 0% (inactive). In the case of `CC1Oc2ccccc2N(CC(=O)N(Cc2ccccc2)Cc2ccccn2)C1=O` (centres undefined), the inhibition is reported as 4% (inactive). In the case of `O=C(NC1CCCC1)c1cc(-c2cccs2)on1`, the inhibition is reported as 6% (inactive). In the case of `OCc1cn(-c2ccccc2)nc1-c1ccc2c(c1)OCCO2`, the inhibition is reported as 0% (inactive). For `O=C(COC(=O)C12CC3CC(CC(O)(C3)C1)C2)N1CCN(S(=O)(=O)c2ccc(Cl)cc2)CC1`, the inhibition was 3% (inactive). In the case of `COc1cc(CN2CCSCC2)cc(OC)c1OC`, the inhibition is reported as 0% (inactive). With `CCOc1ccc(NC(=O)c2ccccc2O)cc1` the inhibition was 0% (inactive). `Cc1nn(C(=O)c2cc3sccc3[nH]2)c(C)c1C` was tested, and the inhibition was 0% (inactive). With `Cc1cccc(NC(=O)c2cc3ccccc3o2)c1` the inhibition was 5% (inactive). In the case of `C=CCn1c(C)cc(C(=O)CSc2nc3ccccc3o2)c1C`, the inhibition is reported as 9% (inactive). `O=C(c1ccc2c(c1)[nH]c(=S)n1c3ccccc3nc21)N1CCN(c2ncccn2)CC1` was tested, and the inhibition was 8% (inactive). `COC(=O)CN(c1ccc(OC)cc1)S(=O)(=O)c1ccc(OC)c(OC)c1` was tested, and the inhibition was 0% (inactive). In the case of `O=C(NCCN1CCCCCC1)c1ccc(N2CCCC2=O)cc1`, the inhibition is reported as 1% (inactive). For `CCOC(=O)C1CCCN(C(=O)c2ccc3c(=O)n(CCOC)c(=S)[nH]c3c2)C1` (centres undefined), the inhibition was 2% (inactive). For `Cc1cnnc2c1-c1nonc1CC2`, the inhibition was 4% (inactive). In the case of `Cc1cc(C)c(NC(=O)C2CSCCS2)c(C)c1` (centres undefined), the inhibition is reported as 0% (inactive). With `COc1ccc(-n2nc(C(=O)Nc3ccc4c(c3)OCO4)c3c4ccccc4n(C)c3c2=O)cc1` the inhibition was 2% (inactive). For `Brc1ccc(-c2csc(/N=C/N3CCOCC3)n2)cc1`, the inhibition was 3% (inactive). With `COC(=O)Nc1ccc(S(=O)(=O)N2CCN(c3ccc(F)cc3)CC2)cc1` the inhibition was 0% (inactive). For `O=C(NCc1ccccn1)C(C(=O)c1ccc(F)cc1)n1ccccc1=O` (centres undefined), the inhibition was 5% (inactive). In the case of `CCN(C(=O)c1cc2cc3ccc(C)cc3nc2o1)c1ccc(OC)cc1`, the inhibition is reported as 6% (inactive).

Reference: PubChem BioAssay
